What all share (assay): Euclidean distance of Cell Painting phenotypic profile (signed KS, 77 features) to DMSO centroid (dimensionless distance); 5 or 10 uM (library dependent); higher = stronger phenotypic change vs DMSO (phenoactivity)
Holding throughout (conditions): 48 h

The test system of one assay is 786-O. Put shortly:
(§1)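 At 10 or 5 uM, as set by the library, and 0.1% DMSO final, compounds were applied for 48 h to five cancer lines and one healthy fibroblast line. Stained cells were imaged confocally at 20X in 9 fields per well, and Harmony extracted 77 features scored as signed Kolmogorov-Smirnov statistics against vehicle wells on the same plate. Profiles underwent plate-position correction, correlation weighting and replicate averaging at the top dose. Phenoactivity is the Euclidean distance from each such profile to the median vehicle profile.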

In a further assay the test system is A549. The procedure, abridged: as §1
A further assay concerns DU145. Put shortly: as §1
Another assay concerns FB. The procedure, abridged: as §1
A further assay concerns HEPG2. Put shortly:
as §1

A further assay deals with OVCAR4. The procedure, abridged:
as §1

The structures appear in SMILES notation. Where a name gives a salt, the structure may show the parent alone.

Regarding `N#Cc1ccc([C@H]2CCc3cncn32)c(F)c1` [Osilodrostat (LCI699)], the Euclidean distance turned out to be 1.39 with 786-O; 1.28 with A549; 1.56 in the assay on DU145; 1.68 in the assay with FB; 0.588 with HEPG2; 1.57 with OVCAR4.

Take `COc1ccccc1N1CCN(CCCNc2cc(=O)n(C)c(=O)n2C)CC1` [Urapidil HCl]: the Euclidean distance was 1.39 with 786-O; 0.9 in the assay with A549; 0.94 in the assay with DU145; 0.778 with FB; 0.34 with HEPG2; 0.898 in the assay with OVCAR4.

Take `CC(C)NCC(O)c1ccc(NS(C)(=O)=O)cc1` (centres undefined) [Sotalol]: the Euclidean distance in the assay on 786-O was 1.21; in the assay with A549, 0.865; in the assay with DU145, 0.768; with FB it was 0.911; with HEPG2, 0.602; in the assay on OVCAR4, 1.02.

Regarding `CC(=O)c1cc([N+](=O)[O-])c(Sc2cccc(Cl)c2Cl)s1`, the Euclidean distance with 786-O was found to be 0.465; in the assay on A549, 0.706; in the assay with DU145 it was 0.528; in the assay with FB, 0.668; with HEPG2, 0.869; in the assay with OVCAR4, 1.26.

`C[C@@H](O)[C@H]1C(=O)N2C(C(=O)O)=C([C@H]3CCCO3)S[C@H]12` [Faropenem Sodium]: the Euclidean distance with 786-O stood at 1.24; in the assay on A549, 0.485; in the assay with DU145, 1; in the assay on FB, 0.587; with HEPG2 it was 0.554; with OVCAR4 it was 0.718.

With `O=C1[C@H](CC[C@H](O)c2ccc(F)cc2)[C@@H](c2ccc(O)cc2)N1c1ccc(F)cc1` [Ezetimibe], the Euclidean distance stood at 1.74 with 786-O; 1 in the assay on A549; 3.08 in the assay on DU145; 1.36 with FB; 2.26 in the assay on HEPG2; 1.34 with OVCAR4.

Regarding `CCCCN1CCCC[C@H]1C(=O)Nc1c(C)cccc1C` [Levobupivacaine HCl], the Euclidean distance was 1.01 with 786-O; 1.33 in the assay on A549; 0.6 with DU145; 0.871 with FB; 0.852 with HEPG2; 1.49 in the assay on OVCAR4.

Take `CCOC(=O)[C@H](CCc1ccccc1)N[C@@H](C)C(=O)N1CCC[C@H]1C(=O)O` [Enalapril Maleate]: the Euclidean distance with 786-O turned out to be 1.04; in the assay on A549, 0.697; in the assay on DU145, 0.694; in the assay with FB it was 0.816; in the assay with HEPG2, 0.78; with OVCAR4 it was 1.28.

In the case of `CN1C(CCl)Nc2cc(Cl)c(S(N)(=O)=O)cc2S1(=O)=O` (centres undefined) [Methyclothiazide], the Euclidean distance in the assay with 786-O stood at 1.01; with A549, 0.722; in the assay on DU145, 0.72; in the assay with FB, 0.776; in the assay on HEPG2, 0.485; in the assay on OVCAR4, 1.52.

`COC(=O)C1=CO[C@@H](O[C@@H]2O[C@H](CO)[C@@H](O)[C@H](O)[C@H]2O)[C@@H]2[C@@H](C)[C@@H](O)C[C@H]12` [Loganin]: the Euclidean distance worked out at 0.879 with 786-O; 0.804 in the assay with A549; 1.02 with DU145; 0.781 in the assay with FB; 0.691 in the assay with HEPG2; 0.971 with OVCAR4.

Take `O=C(/C=C/c1ccc(O)c(O)c1)OCCc1ccccc1` [Caffeic Acid Phenethyl Ester]: the Euclidean distance in the assay on 786-O came to 1.43; in the assay with A549, 2.31; in the assay with DU145, 1.1; in the assay on FB, 1.78; with HEPG2, 1.71; with OVCAR4 it was 1.18.

In the case of `CS(=O)(=O)CCNCc1ccc(-c2ccc3ncnc(Nc4ccc(OCc5cccc(F)c5)c(Cl)c4)c3c2)o1` [Lapatinib], the Euclidean distance came to 4.13 in the assay with 786-O; 3.1 in the assay with A549; 2.2 with DU145; 2.22 in the assay with FB; 3.72 in the assay with HEPG2; 3.77 with OVCAR4.

For the molecule `OCCN1CCN(CCCN2c3ccccc3Sc3ccc(C(F)(F)F)cc32)CC1` [Fluphenazine dihydrochloride], the Euclidean distance in the assay with 786-O stood at 1.98; in the assay with A549, 2.27; with DU145, 1.87; in the assay on FB, 2.76; in the assay on HEPG2 it was 2.66; in the assay with OVCAR4 it was 1.77.

On to `CCOC(=O)[C@H](CCc1ccccc1)N[C@@H](C)C(=O)N1Cc2ccccc2C[C@H]1C(=O)O` [Quinapril HCl], for which the Euclidean distance was 1.41 in the assay on 786-O; 1.16 in the assay with A549; 0.942 in the assay with DU145; 1.09 in the assay on FB; 0.483 in the assay with HEPG2; 1.04 in the assay with OVCAR4.

On to `CN(C)C(=O)c1cc2cnc(Nc3ccc(N4CCNCC4)cn3)nc2n1C1CCCC1`, for which the Euclidean distance was found to be 2.35 in the assay on 786-O; 1.67 in the assay with A549; 1.46 in the assay on DU145; 3.9 with FB; 1.9 in the assay on HEPG2; 1.81 in the assay on OVCAR4.

As for `COc1ccc(-c2cc(=O)c3c(O)c(OC)c(O)cc3o2)cc1OC` [Eupatilin], the Euclidean distance with 786-O was 1.61; in the assay on A549, 1.04; in the assay with DU145 it was 1.76; in the assay on FB it was 1.51; in the assay with HEPG2, 1.35; in the assay on OVCAR4, 0.872.

In the case of `O[C@@H]1CO[C@H]2[C@@H]1OC[C@@H]2O` [Isosorbide], the Euclidean distance with 786-O came out at 1.15; with A549 it was 0.673; with DU145, 1.24; in the assay on FB, 1.02; in the assay with HEPG2, 0.565; with OVCAR4, 1.64.

In the case of `N[C@H](CO)C(=O)O` [(R)-Serine], the Euclidean distance is 1.31 with 786-O; 1.48 in the assay with A549; 0.909 with DU145; 0.797 in the assay with FB; 0.786 with HEPG2; 1.43 with OVCAR4.

Consider `CC[N+](CC)(CC)CC` [Tetraethylammonium bromide], for which the Euclidean distance with 786-O turned out to be 1.58; with A549 it was 0.816; in the assay on DU145 it was 0.857; in the assay with FB, 0.968; with HEPG2, 1.11; in the assay on OVCAR4, 0.715.

`C[C@H]1COc2c(N3CCN(C)CC3)c(F)cc3c(=O)c(C(=O)O)cn1c23` [Levofloxacin hydrate]: the Euclidean distance in the assay with 786-O amounted to 1.06; with A549, 0.678; with DU145, 1.07; in the assay with FB, 1.25; in the assay with HEPG2, 0.54; in the assay on OVCAR4, 1.57.

Regarding `OC(c1ccccc1)(c1ccccc1)C12CC[N+](CCOCc3ccccc3)(CC1)CC2` [Umeclidinium bromide], the Euclidean distance in the assay with 786-O stood at 0.834; in the assay with A549 it was 1.43; in the assay on DU145 it was 0.97; in the assay with FB, 1.27; with HEPG2, 0.7; with OVCAR4, 1.64.

On to `COc1cc2c(cc1Cc1cccc(Cl)c1F)c(=O)c(C(=O)O)cn2[C@H](CO)C(C)C` [Elvitegravir (GS-9137. JTK-303)], for which the Euclidean distance with 786-O was 1.44; with A549, 2.36; with DU145 it was 1.33; with FB, 0.872; with HEPG2, 0.582; in the assay with OVCAR4, 1.76.

On to `CCOC(=O)C(C)(C)Oc1ccc(Cl)cc1` [Clofibrate], for which the Euclidean distance in the assay on 786-O was 0.866; with A549 it was 0.429; in the assay with DU145 it was 1.7; with FB, 1.41; in the assay on HEPG2 it was 0.393; with OVCAR4, 0.939.

`O=C(O)Cc1ccccc1Nc1c(Cl)cccc1Cl` [Diclofenac Epolamine]: the Euclidean distance in the assay on 786-O was found to be 0.939; with A549, 0.571; with DU145, 1.14; in the assay on FB, 0.969; in the assay on HEPG2 it was 0.65; in the assay with OVCAR4 it was 1.22.

For the origin of these results see the supplement of paper PMC10127200.
